Test results from PubChem BioAssay (NCI).
About 83,000 compounds went through this panel and 20% of them were active in at least one assay; those are over-represented in the sample as a whole.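 In brief: 96-well plates, 48 h treatment, single concentration, percent growth endpoint.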 Active and inactive are the calls of the source. Rule for the calls: active = growth percent below 10; inactive = the rest.

Tests used:
Assay in all cases: NCI-60 one-dose screen, 48 h (100 = growth as untreated, 0 = no growth, -100 = all killed)
Conditions in all cases: 10 µM unless noted
T-47D breast = test system: T-47D breast
BT-549 breast = test system: BT-549 breast
MDA-MB-435 melanoma = test system: MDA-MB-435 melanoma
SW-620 colon = test system: SW-620 colon
HCT-116 colon = test system: HCT-116 colon
HCC-2998 colon = test system: HCC-2998 colon
KM12 colon = test system: KM12 colon
MCF7 breast = test system: MCF7 breast

Measured: growth

O=C(/C=C1\C(=O)N(Cc2ccc([N+](=O)[O-])cc2)c2ccccc21)c1ccc(OCCN2CCCCC2)cc1
active: T-47D breast -62.8% | BT-549 breast -80% | SW-620 colon -78.7% | HCT-116 colon -91.2% | KM12 colon 3.66%
inactive: MDA-MB-435 melanoma 22.5% | HCC-2998 colon 42.1%

Oc1ccc(Br)cc1/C=N/NC(=S)NC12CC3CC(CC(C3)C1)C2
inactive: BT-549 breast 64.3% | MDA-MB-435 melanoma 18.6%
active: T-47D breast -4.11% | SW-620 colon -24.8% | MCF7 breast -17.4% | HCC-2998 colon -8.19% | KM12 colon -24.6%

COc1ccc(Cn2cc3c(c2-c2ccc(OC)cc2)CCc2cnoc2-3)cc1
active: MDA-MB-435 melanoma -29.7% | HCT-116 colon 4.82% | HCC-2998 colon -30.2% | KM12 colon 5.5%
inactive: T-47D breast 38.7% | BT-549 breast 30.3% | SW-620 colon 22.6%

COc1ccc(NC(=O)/C=C(C)/C=C/C=C(C)/C=C/C2=C(C)CCCC2(C)C)cc1
inactive: T-47D breast 17.8% | BT-549 breast 96.2% | MDA-MB-435 melanoma 95.7% | SW-620 colon 69.3% | MCF7 breast 73.7% | HCC-2998 colon 97.9% | KM12 colon 88.9%

CCOC(=O)c1cc(-c2ccc(OC)cc2)[nH]c1NNC(=O)CCOC
inactive: T-47D breast 95.2% | BT-549 breast 91.9% | MDA-MB-435 melanoma 96.9% | SW-620 colon 101% | MCF7 breast 113% | HCC-2998 colon 122% | KM12 colon 118%

NC(CSC(c1ccccc1)(c1ccccc1)c1ccccc1)C(=O)NCC(=O)O (configuration not stated)
active: MDA-MB-435 melanoma -5.86%
inactive: T-47D breast 96.1% | BT-549 breast 70.4% | SW-620 colon 41.6% | MCF7 breast 45% | HCC-2998 colon 28% | KM12 colon 77.5%

CC(O)CN(CC(C)O)N(CC(C)O)CC(C)O (configuration not stated)
inactive: T-47D breast 105% | BT-549 breast 94.9% | MDA-MB-435 melanoma 104% | SW-620 colon 104% | MCF7 breast 101% | HCC-2998 colon 107% | KM12 colon 109%

COc1cc(NC(C)CCCN)c2nc(C)ccc2c1OC (configuration not stated)
inactive: T-47D breast 90.5% | BT-549 breast 103% | MDA-MB-435 melanoma 121% | SW-620 colon 104% | MCF7 breast 47.1% | HCC-2998 colon 87.2% | KM12 colon 103%

CC(O)CN(CCO)CCN(CCO)CC(C)O (configuration not stated)
inactive: T-47D breast 100% | BT-549 breast 105% | MDA-MB-435 melanoma 106% | SW-620 colon 105% | HCT-116 colon 104% | HCC-2998 colon 109% | KM12 colon 108%

CCOC(=O)NC1=NCC(C)(C)S1
inactive: T-47D breast 93.8% | BT-549 breast 106% | MDA-MB-435 melanoma 100% | SW-620 colon 103% | HCT-116 colon 105% | HCC-2998 colon 98.3% | KM12 colon 101%

CC(=O)NCCN
inactive: T-47D breast 97.5% | BT-549 breast 102% | MDA-MB-435 melanoma 107% | SW-620 colon 107% | HCT-116 colon 102% | HCC-2998 colon 97.4% | KM12 colon 113%

CC1(C)CC(=O)C2=C(C1)Oc1nc(N)c(C#N)c(N)c1C2c1ccc(F)cc1 (configuration not stated)
inactive: T-47D breast 116% | BT-549 breast 100% | MDA-MB-435 melanoma 112% | SW-620 colon 101% | MCF7 breast 109% | HCC-2998 colon 132% | KM12 colon 109%

C=CN(C)S(C)(=O)=O
inactive: T-47D breast 16.8% | BT-549 breast 46.8% | SW-620 colon 19.9% | HCT-116 colon 19.7% | HCC-2998 colon 53% | KM12 colon 33.6%
active: MDA-MB-435 melanoma -35.4%

Cn1cnc2nc[nH]c2c1=S
inactive: T-47D breast 96% | BT-549 breast 98.6% | MDA-MB-435 melanoma 109% | MCF7 breast 94.2% | HCT-116 colon 106% | HCC-2998 colon 102% | KM12 colon 105%

NNC(=S)N1N=C(c2cc3ccccc3o2)CC1c1c[nH]c2ccccc12 (configuration not stated)
inactive: T-47D breast 40.3% | BT-549 breast 32.2% | MDA-MB-435 melanoma 57.8% | MCF7 breast 20.7% | HCT-116 colon 23.8% | HCC-2998 colon 52% | KM12 colon 37.4%

COc1ccc(/C=C2\CCCC3=C2N=C2SC=NN2C3c2ccc(OC)c(OC)c2)cc1OC (configuration not stated)
active: HCT-116 colon 8.93%
inactive: T-47D breast 52.5% | BT-549 breast 38.5% | MDA-MB-435 melanoma 18.2% | SW-620 colon 29.7% | HCC-2998 colon 57.1% | KM12 colon 28.2%

BrCCCOc1ccc(Oc2ccc(OCCCBr)cc2)cc1
inactive: T-47D breast 113% | BT-549 breast 91% | MDA-MB-435 melanoma 107% | MCF7 breast 97.9% | HCT-116 colon 102% | HCC-2998 colon 119% | KM12 colon 113%

Cc1ccc(CC(=O)O)c(C)c1
inactive: T-47D breast 97.1% | BT-549 breast 119% | MDA-MB-435 melanoma 108% | MCF7 breast 95.7% | HCT-116 colon 107% | HCC-2998 colon 89.8% | KM12 colon 105%

CCCCCC(=C/c1ccccc1)/C=N/N=C(N)N
active: T-47D breast -34.3% | MDA-MB-435 melanoma -80% | MCF7 breast -69.6% | HCT-116 colon -56.6% | HCC-2998 colon -79%
inactive: BT-549 breast 46.6%

O=P(OCCCl)(OCCCl)C(O)c1ccccc1Cl (configuration not stated)
inactive: T-47D breast 98.2% | BT-549 breast 107% | MDA-MB-435 melanoma 102% | MCF7 breast 99% | HCT-116 colon 107% | HCC-2998 colon 106% | KM12 colon 104%

CCCCCCCCCC(C)NC(=O)CCl (configuration not stated)
inactive: T-47D breast 82.6% | BT-549 breast 88.8% | MDA-MB-435 melanoma 96.3% | MCF7 breast 86.2% | HCT-116 colon 95.7% | HCC-2998 colon 103% | KM12 colon 101%

[2H]c1nc(=Nc2cc(NC(=O)C=C)c(N(C)CCN(C)C)cc2OC)[nH]c(-c2cn(C([2H])([2H])[2H])c3ccccc23)c1[2H]
inactive: T-47D breast 33% | BT-549 breast 62.9% | MDA-MB-435 melanoma 22.2% | SW-620 colon 21.1% | HCT-116 colon 13.7% | HCC-2998 colon 51% | KM12 colon 65.3%

C/C(=C\c1ccc2ccccc2c1)[N+](=O)[O-]
active: T-47D breast -52.8% | MCF7 breast -50.9% | HCT-116 colon -40.7%
inactive: BT-549 breast 64.4% | MDA-MB-435 melanoma 51.8% | HCC-2998 colon 78.5% | KM12 colon 56%

Ic1ccc(SSc2ccc(I)cc2)cc1
inactive: T-47D breast 79.7% | BT-549 breast 41.5% | MDA-MB-435 melanoma 100% | MCF7 breast 92.4% | HCT-116 colon 83.7% | HCC-2998 colon 104% | KM12 colon 82.2%

CC1=C(C)C(=O)C(C(C)C2=C(C)C(=O)C(C)=C(C)C2=O)=C(C)C1=O
inactive: T-47D breast 91.6% | BT-549 breast 83.5% | MDA-MB-435 melanoma 98.1% | MCF7 breast 102% | HCT-116 colon 71.2% | HCC-2998 colon 23.4% | KM12 colon 88.8%

C[n+]1c2ccccc2c(Nc2ccc(NS(=O)(=O)CCCCN=C(N)N)cc2)c2ccc(N)cc21
inactive: T-47D breast 21.9% | BT-549 breast 88.7% | MDA-MB-435 melanoma 87.8% | MCF7 breast 19.7% | HCT-116 colon 37.3% | HCC-2998 colon 40.6% | KM12 colon 42.3%

N=C(N)c1ccc(-c2ccc(-c3ccc(F)cc3)s2)cc1
active: T-47D breast -57.5% | BT-549 breast -19.9% | MDA-MB-435 melanoma -99.2% | MCF7 breast -83.5% | HCT-116 colon -83.3% | HCC-2998 colon -77.5% | KM12 colon -87.3%

CC(=O)N1N=C(c2ccc(Cl)cc2)CC1c1cn(-c2ccccc2)nc1-c1ccc([N+](=O)[O-])cc1 (configuration not stated)
inactive: T-47D breast 86.9% | BT-549 breast 89.7% | MDA-MB-435 melanoma 98.1% | SW-620 colon 99% | HCT-116 colon 97.1% | HCC-2998 colon 231% | KM12 colon 101%

CCOC(=O)c1c(C)oc2ncnc(Nc3ccc(C(=O)NCCc4ccccc4)cc3)c12
inactive: T-47D breast 65.1% | BT-549 breast 67.3% | MDA-MB-435 melanoma 87.5% | SW-620 colon 105% | HCC-2998 colon 91.5% | KM12 colon 89%

CCOC(=O)CNS(=O)(=O)CC(=O)c1ccccc1
inactive: T-47D breast 91.9% | BT-549 breast 86.4% | MDA-MB-435 melanoma 99.7% | SW-620 colon 110% | HCT-116 colon 103% | HCC-2998 colon 92.2% | KM12 colon 108%

Cn1c2ccccc2c2ccccc21
inactive: T-47D breast 90% | BT-549 breast 106% | MDA-MB-435 melanoma 103% | MCF7 breast 106% | HCT-116 colon 107% | HCC-2998 colon 110% | KM12 colon 101%

O=C(/C=C\c1ccccc1Cl)c1ccccc1
inactive: T-47D breast 91.6% | BT-549 breast 92% | MDA-MB-435 melanoma 90.5% | MCF7 breast 46.8% | HCT-116 colon 53.9% | HCC-2998 colon 94.6% | KM12 colon 66%

COc1ccc(Oc2[nH]n(C3=Nc4ccccc4Sc4ccccc43)c(=O)c2C#N)cc1
inactive: T-47D breast 92.8% | BT-549 breast 98.2% | MDA-MB-435 melanoma 101% | MCF7 breast 101% | HCT-116 colon 93.5% | HCC-2998 colon 103% | KM12 colon 104%

N#CC1=C(N2CCOCC2)NC2c3ccccc3Sc3ccccc3N2C1=N (configuration not stated)
inactive: T-47D breast 85.8% | BT-549 breast 97.2% | MDA-MB-435 melanoma 107% | MCF7 breast 98.4% | HCT-116 colon 97.2% | HCC-2998 colon 104% | KM12 colon 110%

O=C(/C=C/c1ccc(Br)cc1)c1ccccc1
inactive: T-47D breast 74.8% | BT-549 breast 95.8% | MDA-MB-435 melanoma 87.6% | SW-620 colon 65.6% | HCT-116 colon 61.6% | HCC-2998 colon 99.4% | KM12 colon 39.6%

COc1ccc(/C(=C(\c2ccccc2)[N+](=O)[O-])c2ccc(OCCN3CCCC3)cc2)cc1
inactive: T-47D breast 51.5% | BT-549 breast 74.2% | MDA-MB-435 melanoma 48.2% | MCF7 breast 37.4% | HCT-116 colon 44.5% | HCC-2998 colon 80.8% | KM12 colon 54.1%

CCCNC(=O)Oc1ccc(/C(=C(/C)Cc2ccc(OC)cc2)c2ccc(OCCN3CCCCC3)cc2)cc1
inactive: T-47D breast 45.4% | BT-549 breast 92.9% | MDA-MB-435 melanoma 92.5% | MCF7 breast 31.8% | HCT-116 colon 73% | HCC-2998 colon 84.6% | KM12 colon 94%
